Test results reported in PubChem BioAssay (EPA / NIEHS).
Inconclusive results are not listed. Activity calls are given as the source filed them. The calls were made as follows, unless noted: active = hit-call score of the fitted dose curve at least 0.9, where 1 is the maximum; inactive = score below 0.9.

Legend:
[1] = molecular target: Ratio of Nucleoli Translocation and Cytoplasm, AR (gene 367) (UniProt P10275); assay: UPITT_HCI_U2OS_AR_TIF2_Nucleoli_Cytoplasm_Ratio_Antagonist: University of Pittsburgh U2OS Androgen Receptor-Transcriptional Intermediary Factor 2 (AR-TIF2) Antagonism High Content Imaging Assay for Ratio of Nucleoli Translocation and Cytoplasm (AID 2283999; active = hit-call score of the fitted dose curve at least 0.9, where 1 is the maximum;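 also: antagonists lower the DHT-driven ratio of nucleolar to cytoplasmic red signal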)
Sequence of Ratio of Nucleoli Translocation and Cytoplasm, AR (gene 367) (P10275 whole entry, looked up): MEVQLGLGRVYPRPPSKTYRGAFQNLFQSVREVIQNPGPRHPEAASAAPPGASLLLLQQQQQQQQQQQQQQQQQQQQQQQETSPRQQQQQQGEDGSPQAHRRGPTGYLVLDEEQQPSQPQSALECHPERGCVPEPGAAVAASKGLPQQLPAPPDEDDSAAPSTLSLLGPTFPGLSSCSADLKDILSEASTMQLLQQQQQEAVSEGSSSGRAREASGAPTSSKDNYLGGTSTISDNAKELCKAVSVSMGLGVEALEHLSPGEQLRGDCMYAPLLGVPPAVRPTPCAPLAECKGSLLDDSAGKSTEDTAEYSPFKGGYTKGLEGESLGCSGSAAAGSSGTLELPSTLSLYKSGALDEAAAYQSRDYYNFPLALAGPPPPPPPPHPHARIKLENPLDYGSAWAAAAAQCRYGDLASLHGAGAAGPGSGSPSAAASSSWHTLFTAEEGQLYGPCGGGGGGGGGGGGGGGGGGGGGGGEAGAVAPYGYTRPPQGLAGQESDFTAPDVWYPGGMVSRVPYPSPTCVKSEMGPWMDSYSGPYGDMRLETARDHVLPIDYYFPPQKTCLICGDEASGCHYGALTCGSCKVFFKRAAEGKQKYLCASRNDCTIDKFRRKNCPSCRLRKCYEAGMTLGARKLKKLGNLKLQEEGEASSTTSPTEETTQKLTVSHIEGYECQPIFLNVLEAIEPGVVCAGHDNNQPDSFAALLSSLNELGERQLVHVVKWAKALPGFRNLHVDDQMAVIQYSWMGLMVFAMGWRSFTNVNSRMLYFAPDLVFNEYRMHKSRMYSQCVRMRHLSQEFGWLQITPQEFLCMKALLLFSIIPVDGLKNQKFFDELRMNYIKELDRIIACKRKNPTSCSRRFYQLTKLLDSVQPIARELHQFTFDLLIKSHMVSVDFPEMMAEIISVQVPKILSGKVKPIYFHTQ
Summary of the method: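 High-content imaging quantifies the red nucleolar:cytoplasmic fluorescence ratio in U2OS cells with AR-RFP and TIF2-GFP. Final concentrations are 20 uM (screen) or 0.195–50 uM (dose response), analysed against DHT as baseline.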

[2] = CCTE_Harrill_HTTr_Viability_MCF7: CCTE's 6-hour Cell Viability Assessment for the High-Throughput Transcriptomics (HTTr) Platform, in MCF-7 cells cultured in DMEM + 10% fetal bovine serum, Harrill Lab (AID 2284010)
Summary of the method: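 Viability measured through PI dye exclusion by high-content imaging at 6 h post-dosing.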

[3] = CCTE_Harrill_HTTr_Apoptosis_MCF7: CCTE's 6-hour Apoptosis Assessment for the High-Throughput Transcriptomics (HTTr) Platform, in MCF-7 cells cultured in DMEM + 10% fetal bovine serum, Harrill Lab (AID 2284011)
Summary of the method: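 Read-out: CellEvent Caspase 3/7 Green signal by high content imaging, gain-of-signal indicating apoptosis. MCF-7 cells, DMEM + 10% FBS, eight-point dilution series, 6 h exposure. Curves fitted bidirectionally relative to DMSO negative control.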

[4] = molecular target: Ratio of Nucleoli Translocation and Cytoplasm, AR (gene 367) (UniProt P10275); assay: UPITT_HCI_U2OS_AR_TIF2_Nucleoli_Cytoplasm_Ratio_Agonist: University of Pittsburgh U2OS Androgen Receptor-Transcriptional Intermediary Factor 2 (AR-TIF2) Agonism High Content Imaging Assay for Ratio of Nucleoli Translocation and Cytoplasm (AID 2284000; active = hit-call score of the fitted dose curve at least 0.9, where 1 is the maximum;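 also: hits raise the red nucleolar to cytoplasm ratio above vehicle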)
Summary of the method: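 U2OS cells expressing RFP-tagged human AR and GFP-tagged TIF2 were imaged by high-content fluorescence microscopy. The endpoint is the ratio of nucleolar to cytoplasmic red fluorescence, fitted for gain of signal relative to DMSO. Concentration-response spanned 0.195 to 50 uM final (0.5% DMSO).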

[5] = CCTE_Simmons_MITO_basal_resp_rate: CCTE's HepG2 Seahorse XF Respirometric Screening Assay at Basal Respiratory State, Simmons Lab (AID 2284001); conditions: actives raise or lower the signal
Summary of the method: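 HepG2 cells were given test chemicals at 7 concentrations, 125 nM to 100 uM final, and oxygen consumption rate was read every 6 min (3 min mix, 3 min measure) over 72 min. Basal-phase OCR was fitted bidirectionally against DMSO.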

[6] = CCTE_Simmons_MITO_max_resp_rate: CCTE's HepG2 Seahorse XF Respirometric Screening Assay at Maximal Respiratory State [uncoupled], Simmons Lab (AID 2284002); conditions: actives raise or lower the signal
Summary of the method: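 HepG2, Seahorse XF96, maximal OCR post-FCCP. Cpd 125 nM–100 uM final (7 conc), n=3 biological. Kinetic reads every 6 min (3 min mix/3 min measure) over 72 min; fit bidirectional vs DMSO.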

[7] = CCTE_Simmons_MITO_inhib_resp_rate: CCTE's HepG2 Seahorse XF Respirometric Screening Assay at Inhibited Respiratory State [full ETC block], Simmons Lab (AID 2284006); conditions: actives raise or lower the signal
Summary of the method: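 Inhibited respiration was taken as HepG2 oxygen consumption after rotenone/antimycin A, which followed test-compound and FCCP injections. Chemicals were tested at seven final concentrations from 125 nM to 100 uM. Activity was fitted bidirectionally relative to DMSO.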

[8] = CCTE_Simmons_MITO_viability: CellTiter-Glo Viability Assessment for CCTE's HepG2 Seahorse XF Respirometric Screening Assay [post-hoc], Simmons Lab (AID 2284007; active = hit-call score of the fitted dose curve at least 0.9, where 1 is the maximum)
Summary of the method: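 HepG2 cells; test chemical 7 conc. (125 nM–100 uM final) × 90 min; then luminescent ATP detection. DMSO vehicle. Positive control dichlone, 8 conc. from 10 nM to 100 uM final. Loss-of-signal endpoint.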

[9] = CCTE_Shafer_MEA_acute_burst_number: CCTE's Neural Acute Assay for Single-Electrode Bursts, Shafer Lab (AID 2284013)
Summary of the method: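 Rat cortical cultures, DIV 13/15; 40 min baseline, then 40 min with compound 0.03-40 uM, 37 C. Spikes: 300-5000 Hz band-pass, threshold 8x rms noise. Readout = % change in single-electrode bursts vs baseline, loss-of-signal fit.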

[10] = CCTE_Shafer_MEA_acute_burst_duration_mean: CCTE's Neural Acute Assay for Mean Burst Duration, Shafer Lab (AID 2284014);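 also: hits are decreases in mean burst duration relative to DMSO controls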
Summary of the method: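 Primary rat cortical neurons on 16-electrode MEA wells, treated on DIV 13 or 15 with compound (0.03-40 uM; ≥3 wells each). 40-min baseline and 40-min exposure recordings at 37 C; percent change in mean burst duration per well versus DMSO.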

[11] = CCTE_Shafer_MEA_acute_per_burst_spike_number_mean: CCTE's Neural Acute Assay for Average Number of Spikes Per Burst, Shafer Lab (AID 2284015);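 also: hits are decreases in mean spikes per burst versus baseline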
Summary of the method: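 Rat primary cortical neurons on 48-well MEAs (DIV 13 or 15) were treated with 0.03-40 uM compound at 37 C. Mean spikes per burst over 40 min were recorded before and after exposure and expressed as percent change from baseline, relative to DMSO.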

[12] = CCTE_Shafer_MEA_acute_interburst_interval_mean: CCTE's Neural Acute Assay for Mean Interburst Interval, Shafer Lab (AID 2284016);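 also: percent change of mean interburst interval versus each well's own pre-dose baseline; curves fitted for decrease in interburst interval relative to DMSO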
Summary of the method: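 Rat primary cortical neurons on 48-well MEAs at DIV 13 or 15 were exposed acutely to 0.03-40 uM. Spikes detected at 8x rms noise, 37 C. Mean interburst interval from 40 min recordings expressed as percent change from 40 min pre-treatment baseline.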

[13] = CCTE_Shafer_MEA_acute_burst_percentage_mean: CCTE's Neural Acute Assay for Percentage of Spikes in a Burst, Shafer Lab (AID 2284017);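 as to AC50: curve fitted for loss of signal so potency reflects decreased burst percentage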
Summary of the method: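 Primary rat cortical neurons on 48-well MEA plates, treated on DIV 13 or 15 at 0.03-40 uM. Spikes detected at 8x rms noise at 37C; percent change from 40-min baseline to 40-min post-dose recording, fitted versus DMSO.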

[14] = CCTE_Shafer_MEA_acute_burst_percentage_std: CCTE's Neural Acute Assay for Standard Deviation of Burst Percentage, Shafer Lab (AID 2284018);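 also: fitted in the negative direction so actives lower burst percentage SD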
Summary of the method: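 Primary rat cortical neurons on 16-electrode MEA wells were recorded 40 min at baseline (DIV 13 or 15), then 40 min after compound (0.03-40 uM), at 37 C. Well value is SD across electrodes of spikes-in-bursts/total spikes; endpoint is percent change, DMSO-referenced.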

[15] = CCTE_Shafer_MEA_acute_per_network_burst_spike_number_mean: CCTE's Neural Acute Assay for Average Number of Spikes in a Network Burst, Shafer Lab (AID 2284019);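 as to AC50: curve fitted for loss of signal so actives reduce spikes per network burst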
Summary of the method: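 Primary rat cortical neurons on 16-electrode MEA wells, DIV 13 or 15, 37 C; 40-min baseline then 40-min recording with compound (0.03-40 uM). Spikes per network burst (total spikes/number of bursts) expressed as percent change from baseline, DMSO reference.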

[16] = CCTE_Shafer_MEA_acute_per_network_burst_spike_number_std: CCTE's Neural Acute Assay for Standard Deviation of Number of Spikes in a Network Burst, Shafer Lab (AID 2284020);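 also: fitted for decrease in spike-number SD versus DMSO so actives lower it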
Summary of the method: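 Primary rat cortical neurons on 48-well MEAs (16 electrodes/well) recorded at DIV 13 or 15: 40-min baseline, then 40 min with compound (0.03-40 uM), 37 C. Value is percent change in SD of spikes per network burst, relative to DMSO.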

[17] = CCTE_Shafer_MEA_acute_network_burst_percentage: CCTE's Neural Acute Assay for Percentage of Network Bursts, Shafer Lab (AID 2284022);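 also: curves fitted for loss so actives lower network burst percentage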
Summary of the method: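 Rat cortical cultures, DIV 13/15; 20 min equilibration, 40 min baseline, compound 0.03-40 uM, 40 min recording, 37 C. Spikes: 300-5000 Hz band-pass, threshold 8x rms noise. Readout: % change in network-burst spike fraction; loss direction vs DMSO.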

[18] = CCTE_Shafer_MEA_acute_cross_correlation_area: CCTE's Neural Acute Assay for Area of Cross Correlation, Shafer Lab (AID 2284024);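 also: area under pooled inter-electrode spike cross-correlation near zero lag as percent change from own baseline; curves fitted for loss of cross-correlation area so actives lower synchrony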
Summary of the method: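 Rat cortical cultures, DIV 13/15, MEA; spikes detected at 8x rms noise (300-5000 Hz band-pass). Compound 0.03-40 uM, ≥3 wells each. Readout: % change in pooled inter-electrode cross-correlation area vs own baseline; DMSO negative control.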

[19] = CCTE_Shafer_MEA_acute_cross_correlation_HWHM: CCTE's Neural Acute Assay for Cross Correlation at Half Width at Half Maximum, Shafer Lab (AID 2284026);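 also: percent change per well from pre-dose baseline in spike cross-correlogram half width; hits are a decrease in cross-correlogram half width relative to DMSO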
Summary of the method: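 Read-out: half width at half maximum of action-potential cross-correlogram, percent change versus pre-treatment baseline, fitted in loss direction against DMSO. Rat cortical cultures, DIV 13 or 15, dosed 0.03-40 uM, 40-min recordings at 37 C.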

Measured: AC50

CC(C)(C)N(NC(=O)c1ccc(Cl)cc1)C(=O)c1ccccc1
inactive: [1] | [2] | [3]

ClC(Cl)=C(c1ccc(Cl)cc1)c1ccccc1Cl
inactive: [1] | [4] | [2] | [3]

ClC(Cl)(Cl)c1ccccc1
not listed: [1] | [4]
inactive: all other assays above

Nc1cc2c3c(c1)C(c1ccccc1)=N[C@@H](NC(=O)c1cccnc1)C(=O)N3CC2
inactive: [2] | [3]

[N-]=[N+]=[N-]
active: [6] 50 µM
not listed: [8]
inactive: all other assays above

Cc1cccc(N)c1
inactive: [2] | [3]

CC(Cc1ccc(OCC(=O)O)cc1)NCC(O)c1csc(C(F)(F)F)n1 (stereo not drawn)
inactive: [2] | [3]

ClC1=C(Cl)C2(Cl)C3C(Cl)C(Cl)CC3C1(Cl)C2(Cl)Cl (stereo not drawn)
active: [13] 0.29 µM | [15] 0.309 µM | [17] 33.8 µM | [19] 4.29 µM
not listed: [5] | [6] | [7] | [8]
inactive: all other assays above

CCCCCCCc1ccc(O)cc1
active: [1] 79.6 µM | [4] 28.9 µM | [5] 40.4 µM | [6] 27.6 µM
inactive: [7] | [2] | [3]

CCNc1nc(Cl)nc(NC(C)(C)C)n1
inactive: [4] | [2] | [3]

CC(C)(C)c1ccc(O)cc1
active: [5] 37.2 µM
inactive: [6] | [7] | [8] | [2] | [3]

CCC(C)(C)c1ccc(O)cc1
active: [5] 49.9 µM | [6] 42.5 µM | [9] 0.283 µM | [12] 0.0877 µM | [13] 9.06 µM | [16] 8.27 µM | [19] 9.35 µM
inactive: [7] | [10] | [11] | [14] | [15] | [17] | [18]

CCN(CC)c1ccccc1
inactive: [4] | [2] | [3]

C/C(=N\NC(=O)Nc1cc(F)cc(F)c1)c1ncccc1C(=O)O
inactive: [2] | [3]

CCOP(=S)(OCC)SCSc1ccc(Cl)cc1
inactive: [2] | [3]

CCCCN(CCCC)SN(C)C(=O)Oc1cccc2c1OC(C)(C)C2
inactive: [2] | [3]

c1nc[nH]n1
inactive: [2] | [3]

CCOS(=O)(=O)OCC
inactive: [2] | [3]

Clc1ccc(Oc2ccccc2)cc1
inactive: [2] | [3]

CCOP(=S)(OCC)SCSCC
inactive: [5] | [7] | [8] | [2] | [3]
active: [6] 50 µM

Cc1c([N+](=O)[O-])cc2c(c1[N+](=O)[O-])C(C)(C)CC2(C)C
inactive: [2] | [3]

Nc1ccc(Sc2ccc(N)cc2)cc1
inactive: [2] | [3]

Cc1ccc([N+](=O)[O-])cc1C
inactive: [2] | [3]

Cc1ccc(N)cc1N
not listed: [1] | [4] | [8]
inactive: all other assays above

CCCCN(CC)C(=O)SCCC
inactive: [1] | [4] | [2] | [3]

O=[N+]([O-])c1ccccc1
inactive: [2] | [3]

O=P(OCC(Br)CBr)(OCC(Br)CBr)OCC(Br)CBr (stereo not drawn)
inactive: [1] | [4] | [2] | [3]

CCCCN(CCCC)N=O
inactive: [2] | [3]

c1cc2c3c(cccc3c1)CC2
inactive: [1] | [4] | [2] | [3]

FC(F)(F)c1ccc(Cl)cc1
inactive: [2] | [3]

CC1(C)CN=C(NN=C(/C=C/c2ccc(C(F)(F)F)cc2)/C=C/c2ccc(C(F)(F)F)cc2)NC1
inactive: [1] | [4] | [2] | [3]

CSC(C)(C)C=NO
inactive: [2] | [3]

CO/N=C(/C(=O)OC)c1ccccc1COc1ccccc1C
inactive: [1] | [4] | [2] | [3]

O=P(Oc1ccccc1)(Oc1ccccc1)Oc1ccccc1
inactive: [2] | [3]

O=C(O)C(Cl)Cl
inactive: [2] | [3]

CCCCC(CC)COP(=O)(Oc1ccccc1)Oc1ccccc1 (stereo not drawn)
active: [13] 23.7 µM | [14] 15 µM | [19] 10.3 µM
not listed: [5] | [6] | [7] | [8]
inactive: all other assays above
